Screening results as filed in PubChem.
HT1080NT lethal: kills 2HG-producing HT-1080-NT fibrosarcoma cells | HT-1080-NT fibrosarcoma viability, CellTiter-Glo ATP luminescence, 48 h | Potency, µM (titrated, usually from 46.1 µM), for inactives: at the top dose activity, negative = less viability, most hits filed as cytotoxic | 1.6% of 360,000 active | AID 686970;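 further: NT is the 2HG producing partner of a matched IDH1 knockdown line; potency means the concentration at half of the fitted maximal effect; 0% = DMSO-treated cells and -100% = media-only wells without cells; nearly all actives have a fitted effect of over 55% in size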
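Viability by CellTiter-Glo luminescence after 48 h compound exposure at 37C of HT-1080-NT cells (750/well, RPMI, 5% FBS). % activity scaled between DMSO wells and medium-only wells, then curve-fitted and categorized by curve class.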
DT40 TDP1 CPT: DT40-hTDP1 cell growth loss with CPT; chicken DT40 Tdp1-/-;hTDP1 cells + 20 nM CPT, ATP luminescence, 48 h; Potency, µM (series often up to 46.2 µM), inactives show at the top dose activity change, negative = growth inhibition, hits mostly inhibitors; 12% of 420,000 active; AID 686979; further: potency means the concentration at half of the fitted maximal effect; nearly all actives have a fitted effect of over 55% in size
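Chicken DT40 Tdp1-/- cells stably complemented with human TDP1 were seeded at 400 cells/well in medium containing 20 nM camptothecin, exposed to pin-transferred compounds, and grown at 37 °C for at least 48 hr. Viability was read as ATP luminescence.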
IL1B secr inh: inhibitors of inflammasome signaling (IL-1 beta secretion); THP-1 LPS/ATP IL-1B secretion, AlphaLISA, 16 h; active compounds read low; activity change, % at 57.5 µM; AID 743279; 4.7% of 360,000 active; in the data active means activity change below about -50%; inconclusive means mostly about -30% to -49%
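Secreted IL-1B measured by AlphaLISA bead assay after 16 h compound exposure of THP-1 cells; compounds (final up to 57.5 uM) added 1 h before LPS (250 ng/mL) and ATP (1.25 mM) stimulation; lower signal means less secretion.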
TDP1 cell noCPT: qHTS for Inhibitors of human tyrosyl-DNA phosphodiesterase 1 (TDP1): qHTS in cells in absence of CPT; DT40 Tdp1-/- hTDP1 cells, no CPT, ATP luminescence, 48 h; Potency, µM (series often up to 46.2 µM), without a hit: at the top dose activity change, negative = growth inhibition, usual class: inhibitors; 15% of 420,000 active; AID 686978, 2013; further: potency means the concentration at half of the fitted maximal effect; nearly all actives have a fitted effect of over 55% in size
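Stably hTDP1-transfected Tdp1-null chicken DT40 cells were treated with library compounds minus camptothecin and grown for at least 48 hr at 37 °C, after which cellular ATP was quantified by luminescence.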
HT1080 IDH1KD tx: HT-1080 IDH1 knockdown cell toxicity (counter line); HT-1080 IDH1 knockdown viability, ATP luminescence, 48 h; Potency, µM (titrated, usually from 46.1 µM), for the others: at the highest dose activity, negative = toxicity, usual class: cytotoxic; 2% of 360,000 active;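 further: potency means the concentration at half of the fitted maximal effect; 0% = DMSO wells and -100% = cell-free medium wells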
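In this qHTS, HT-1080 cells depleted of IDH1 are exposed for 48 h at 37 °C to compound titrations. Toxicity is scored from CellTiter-Glo luminescence, with DMSO as full viability and medium alone as none.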
Active calls of the source: *; i = inactive; ? = inconclusive; . = not tested or not shown; [ ] = dose if it differs, or a comment. Sampled rows, rich in hits. Any-hit rate of the full collection: about 19%. Unless noted, the call rests on the fitted dose curve; in most records, active means well fitted curve in the direction sought with a large enough effect; inconclusive means small, poorly fitted or top-dose-only effect, or another doubt; inactive means no such curve, though single readings can be large; an effect the other way counts as inactive or inconclusive. Unless noted, on the % scale 0 is the no-effect control and ±100 the full control effect.

SMILES	HT1080NT lethal	DT40 TDP1 CPT	IL1B secr inh	TDP1 cell noCPT	HT1080 IDH1KD tx
Cn1nc(C(C)(C)C)cc1C(=O)N1CCCCC1c1cc(C(=O)N2CCOCC2)no1 (stereo not given)	2%	?	11	?	16%
COc1ccc(OC)c(/C=C/C(=O)Nc2ccc(C(=O)OCCC(C)C)cc2)c1	.	18µM*	.	18µM*	.
COCCNC(=O)c1onc(CSc2ccc(C(C)C)cc2)c1C(=O)O	0%	-16%	8	-3%	-16%
COc1ccc(C(=O)N=c2sc3c(C)ccc(OC)c3n2C)cc1OC	9%	5.2µM*	-27	5.8µM*	9%
CC1(C)CC2CC(C)(CN2C(=O)c2cc(-c3ccccc3O)on2)C1 (stereo not given)	17%	?	21	13µM*	1%
COc1cccc(C(=O)Nc2ccc3nc(N4CCOCC4)cc(C)c3c2)c1	-2%	16µM*	22	21µM*	1%
CCCCCCn1cc(C(=O)O)c(=O)c2cc(F)c(N3CCN(C)CC3)cc21	15%	16µM*	11	18µM*	10%
Cc1cccc(C)c1NC(=S)N(CCN1CCCCCC1)Cc1ccco1	-12%	?	-21	18µM*	-6%
Cc1ccnc2ccc(F)cc12	.	1%	.	-2%	.
Cc1ccc(S(=O)(=O)NCC(=O)NCC(=O)NC(C)c2ccccc2Br)cc1C (stereo not given)	-14%	-12%	-18	-23%	-16%
CNC(=S)N/N=C(\C)c1ccc(Cl)s1	14%	2.9µM*	3	4.6µM*	14%
COc1ccc(CNC(=O)CCC2N=C3c4ccccc4N=C(SCc4ccc(F)cc4)N3C2=O)cc1 (stereo not given)	.	?	.	23µM*	.
CCOC(=O)C1(CCCc2ccccc2)CCN(C(=O)c2ccoc2)CC1	-21%	-24%	-5	?	0%
CC(C)C(NC(=O)C(C)N1C(=O)c2ccccc2C1=O)c1ccccc1 (stereo not given)	15%	14%	36	-5%	10%
COc1cc(OC)c(NC2=CC(=O)C(=O)c3ccccc32)cc1Cl	21µM*	12µM*	?	18µM*	8.2µM*
CCCC(=NC(C)CC)C1=C(O)CC(c2ccccc2)CC1=O (stereo not given)	4%	?	-67*	?	4%
O=C(C1CCCN(S(=O)(=O)c2cccc3nsnc23)C1)N1CCCCCC1 (stereo not given)	14%	-25%	11	?	1%
CC(Cc1ccccc1)C(=O)Nc1ccc(Br)cc1 (stereo not given)	0%	11%	-4	-2%	3%
CCC(NC(C)C)C(O)c1ccc(O)c(O)c1 (stereo not given)	-26%	?	-18	?	-12%
c1ccc(CC[C@@H]2CC[C@@H](CCc3ccccc3)N2)cc1	-29%	12µM*	-2	18µM*	-4%
CCCCN(CCCC)Cc1cc(=O)oc2ccc3ccccc3c12	-1%	?	15	16µM*	?
Cc1cc(C)c(Nc2ncnc(N)n2)c(C)c1	0%	3%	0	8%	12%
CC(C)(C)NC(=O)NC(=O)COC(=O)COc1ccc(Cl)cc1Cl	19%	18µM*	8	?	12%
COc1ccc(Nc2cc(C)c3cc([N+](=O)[O-])ccc3n2)cc1	-2%	?	-21	?	-20%
CCn1c(SCC(=O)N(C)C2CCS(=O)(=O)C2)nnc1-c1ccccc1 (stereo not given)	10%	22%	3	-7%	-7%
SMILES	HT1080NT lethal	DT40 TDP1 CPT	IL1B secr inh	TDP1 cell noCPT	HT1080 IDH1KD tx
NC1=NC(c2cccc(Cl)c2)N(CCc2ccc(F)cc2)C(N)=N1 (stereo not given)	?	?	.	23µM*	?
Cc1cc(C)n(-c2nc3cc(Cl)ccc3nc2Nc2ccc(CC(=O)O)cc2)n1	.	-24%	.	-9%	.
Cc1noc2ncnc(N3CCN(c4cccc(Cl)c4)CC3)c12	-20%	16µM*	-8	9.2µM*	-21%
COc1ccccc1N(C)S(=O)(=O)c1ccc(C(=O)Nc2nccs2)cc1	-8%	?	-8	6.5µM*	-8%
CCOC(=O)c1c(CN2CCCCC2C)oc2ccc(OC)cc12 (stereo not given)	?	21µM*	-4	?	?
COc1ccc(C(=O)N(Cc2nc(-c3ccc(C)cc3)no2)C2CCCCC2)cc1OC	?	?	-67*	?	?
COC(=O)C(C)Sc1ncnc2c1c(-c1ccccc1)cn2-c1ccc(OC)cc1 (stereo not given)	-2%	?	40	-3%	0%
COc1cccc(NC(=O)C2CC(=O)n3cnnc3S2)c1 (stereo not given)	1%	2.9µM*	4	5.2µM*	10%
CSc1ccc(-c2nc(CN3CCCCC3c3cccnc3)c(C)o2)cc1 (stereo not given)	-3%	?	?	?	-24%
CCOc1c(Cl)cc(C(=O)N(Cc2ccc(N(C)C)cc2)Cc2ccco2)cc1Cl	.	23µM*	.	13µM*	.
CCNC(=S)Nc1cc(OCC)c(NC(=O)c2ccco2)cc1OCC	1%	?	1	?	1%
CC(=O)c1c(C)oc2ccc(N(C(=O)Oc3ccccc3)S(=O)(=O)c3ccc(Br)cc3)cc12	.	-8%	.	22%	.
CCCCN(CCCC)C(=O)c1ccccc1NC(=O)CN1C(=O)c2ccccc2C1=O	19%	-22%	8	-18%	17%
NS(=O)(=O)c1ccc(CCNC(=O)COC(=O)C2CCC2)cc1	5%	-8%	32	16%	13%
CC(C)C[C@H](NC(=O)c1nc[nH]c1C(=O)NCc1ccccc1)C(=O)OC(C)(C)C	-3%	?	4	?	-26%
CC(=O)c1cccc(NC(=O)CSc2ccc(-c3sc(C)nc3C)nn2)c1	-18%	21µM*	i	23µM*	-19%
COc1cc(C)ccc1NC(=O)Cc1csc(NC(=O)Nc2ccccc2OC)n1	?	23µM*	3	23µM*	?
CN1C[C@@H]2[C@@H]3C(=O)N(C)C(=O)[C@@H]3[C@](C)(C1=O)N2C(=O)c1ccc(F)cc1	18%	7%	19	3%	13%
C=C(C)Cn1c(CCCNC(=O)C(C)(C)C)nc2ccccc21	15%	16µM*	25	23µM*	6%
CCOC(=O)[C@H]1[C@H]2COc3ccc(OC)cc3[C@H]2N2C(=O)CNC(=O)[C@@]12C	24%	?	18	-23%	4%
